# Only some compounds are listed: those with a hit (about 2.3% of all), similar ones and a draw of the others.
# Mcl1-Bid inh: Mcl-1/Bid interaction inhibition; Q07820; TR-FRET Mcl-1/Bid-Dy647 peptide binding, 1536-well; inhibition, % at 21.7 µM; actives 0.97% (n = 220,000);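 active = compounds that cut the binding signal by more than half at the single screening dose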;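 also: His-tagged Mcl-1 with europium anti-His antibody binding Bid BH3 peptide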
# Target sequence (Q07820 whole entry, looked up): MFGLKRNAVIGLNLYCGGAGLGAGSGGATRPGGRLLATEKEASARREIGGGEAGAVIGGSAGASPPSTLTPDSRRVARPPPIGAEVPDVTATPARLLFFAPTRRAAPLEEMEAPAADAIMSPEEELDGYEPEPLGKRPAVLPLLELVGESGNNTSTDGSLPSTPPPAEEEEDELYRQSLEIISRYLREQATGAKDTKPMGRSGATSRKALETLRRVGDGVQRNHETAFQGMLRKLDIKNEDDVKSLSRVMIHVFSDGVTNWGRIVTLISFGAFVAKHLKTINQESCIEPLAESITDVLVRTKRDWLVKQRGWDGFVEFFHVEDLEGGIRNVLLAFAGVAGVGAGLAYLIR
# GLD-1 TGE inh: GLD-1-TGE RNA interaction inhibition (C. elegans). AID 2280. actives 0.44% (n = 320,000). inhibition, % at 5.96 µM. purified GLD-1 + fluorescein TGE RNA, fluorescence polarization;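 active = percent inhibition above a per-plate cutoff, the plate mean of test compounds plus 3 SD, cut at about 30% in these data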
# Bim-Mcl-1: human Bim-Mcl-1 interaction inhibition; actives 0.1% (n = 190,000); Q07820; inhibition, % at 10 µM; Bead-based flow cytometry, Bim peptide-Mcl-1 binding; in the data active = inhibition above about 40%
# Mcl1-Noxa inh: Mcl-1/Noxa interaction inhibition; Q07820; TR-FRET Mcl-1/Noxa peptide binding, 2 h; inhibition, % at 21.7 µM; actives 1.5% (n = 220,000); AID 1022;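 active = compounds that cut the protein-peptide binding signal by more than 50% relative to plate controls in a single-dose test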;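 also: His-tagged Mcl-1 with rhodamine Noxa BH3 peptide and terbium anti-His antibody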
# BCLXL inh: inhibitors of human Bcl-xL | inhibition, % at 10.9 µM | actives 0.7% (n = 320,000) | Q07817 | GST-Bcl-xL / FITC-Bim BH3 peptide fluorescence polarization | AID 2129;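 active = inhibition above the mean of all tested compounds plus 3 SD, cutoff set per campaign, cut at about 30% in these data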;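 also: inhibitors lower millipolarization by displacing the labeled peptide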
# Target sequence (Q07817 whole entry, looked up): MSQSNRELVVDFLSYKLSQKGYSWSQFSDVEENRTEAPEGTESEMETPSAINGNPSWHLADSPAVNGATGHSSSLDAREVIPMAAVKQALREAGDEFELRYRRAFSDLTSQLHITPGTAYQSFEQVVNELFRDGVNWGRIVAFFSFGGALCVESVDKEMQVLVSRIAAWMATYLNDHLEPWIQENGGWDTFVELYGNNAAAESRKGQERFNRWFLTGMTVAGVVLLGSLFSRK
# MCL1 BIM primary: MCL1-BIM-BH3 interaction inhibition (human); Q07820; AID 2057; actives 0.68% (n = 320,000); GST-MCL1 / FITC-Bim-BH3 fluorescence polarization; inhibition, % at 10.9 µM;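 active = inhibition above the mean inhibition of all tested compounds plus 3 SD, set per campaign, cut at about 40% in these data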;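 also: higher means more loss of mP so more displacement of Bim peptide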
# BCLXL inh confirm: counter-screen for MCL1 inhibitors: confirmation of human Bcl-xL inhibitors; inhibition, % at 10.9 µM; AID 2166; GST-Bcl-xL / FITC-Bim BH3 peptide FP binding; actives 54% (n = 1,700); shares compounds with MCL1 BIM primary;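 active = inhibition above a cutoff equal to the mean inhibition of all tested compounds plus 3 SD, cut at about 30% in these data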
# MCL1 inh confirm: MCL1-BIM-BH3 interaction inhibition, confirmation | GST-MCL1 / FITC-Bim-BH3 fluorescence polarization | AID 2168 | shares compounds with MCL1 BIM primary | inhibition, % at 10.9 µM | actives 61% (n = 1,700);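 active = inhibition above the average of all tested compounds plus 3 SD, cut at about 40% in these data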
# GLD-1 TGE cf: confirmation of C. elegans GLD-1 TGE RNA binding inhibitors; shares compounds with GLD-1 TGE inh; GLD-1/FL-TGE RNA fluorescence polarization, biochemical; inhibition, % at 5.96 µM; actives 10% (n = 550);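 active = average inhibition across triplicates above the hit cutoff set in the primary screen, cut at about 32% in these data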
# Numbers stand for hits; - = inactive; . = no result shown; + = active, no number.
SMILES,Mcl1-Bid inh,GLD-1 TGE inh,Bim-Mcl-1,Mcl1-Noxa inh,BCLXL inh,MCL1 BIM primary,BCLXL inh confirm,MCL1 inh confirm,others
CCOC(=O)[C@]1(C#N)[C@@H]2C=CC(C(C)=O)=CN2[C@@H](C(N)=O)[C@@H]1c1ccsc1,-,54,-,-,88,96,108,145,
CN1CCN(c2ccc3c(c2)S(=O)(=O)c2ccccc2C3=O)CC1,.,-,.,.,74,85,63,84,
CCOc1ccc(-n2c(O)c(/C=C3\C=Nc4ccccc43)c(=O)[nH]c2=O)cc1,.,-,.,.,78,79,-,-,
O=C1NC(=O)N(c2ccc(Cl)cc2)C(=O)/C1=C\c1ccc(Sc2nc3ccccc3[nH]2)o1,-,-,-,68,59,74,-,64,
CCCN1CCc2cccc3c2[C@H]1Cc1ccc(O)c(O)c1-3,.,-,.,.,32,46,54,85,
O=C1CCCC2=C1C(c1cccnc1)Nc1ccccc1N2 (stereo not drawn),-,-,-,-,-,-,.,.,
CC(C)CN(CC(C)C)c1ccc(C=C2C(=O)NC(=S)NC2=O)cc1[N+](=O)[O-],-,-,-,-,-,70,42,97,
CN1CCN(c2ccc(S(C)(=O)=O)cc2[N+](=O)[O-])CC1,-,-,-,-,-,-,.,.,
CC1(O)CCN2C(=O)CCc3cccc1c32 (stereo not drawn),.,58,.,.,49,66,-,-,GLD-1 TGE cf=-
CN1C(=O)C(=Cc2cn(CC(=O)N3CCCC3)c3ccccc23)C(=O)N(C)C1=O,.,-,.,.,-,-,.,.,
CNc1ccc2nc3ccccc3[n+](C)c2c1,.,-,.,.,147,185,118,169,
COC(=O)C1=C(c2ccc(Cl)c(C(F)(F)F)c2)C[C@@H]2CC[C@H]1N2C(=O)NCc1ccco1,.,-,.,.,-,-,.,.,
OCC(Br)CBr (stereo not drawn),.,-,.,.,-,-,.,.,
CN1/C(=C\C=C\C2=[N+](C)c3ccc4ccccc4c3C2(C)C)C(C)(C)c2ccccc21,-,179,-,-,190,+,166,200,
CCN1C(=O)NC(=O)/C(=C\c2cn(CC(=O)N3CCCCC3C)c3ccccc23)C1=O (stereo not drawn),.,-,.,.,105,81,162,+,
COc1ccc(N/N=C/c2c(O)n(-c3ccc(C)c(C)c3)c(=O)[nH]c2=O)cc1,-,-,-,-,51,54,-,-,
Cn1c(O)c(C=Nc2ccc(F)cc2)c(=O)[nH]c1=O,.,-,.,.,-,-,.,.,
COc1ccc(OC)c(N2C(=O)/C(=C/c3ccco3)C(=O)NC2=S)c1,.,-,.,.,80,87,71,78,
CN1CC=C2C(C#N)=C(N)C(C#N)(C#N)C(c3ccncc3)C2C1 (stereo not drawn),.,88,-,.,136,164,37,50,
Cc1ccsc1C(=O)C1CCCN(Cc2cc(C(C)C)n[nH]2)C1 (stereo not drawn),-,-,-,-,-,-,.,.,
Cc1ccc(/C=C2\C(=O)NC(=S)N(c3cccc(F)c3)C2=O)o1,.,-,.,.,-,-,.,.,
Cc1ccc2cc(C=C(C#N)C#N)c(Cl)nc2c1,-,167,-,-,196,+,-,-,
Cc1cc(N2CCCC2)ccc1C=C(C#N)C#N,-,-,-,-,119,180,85,108,
CC(C)C[C@H]1C(=O)N2CCC[C@H]2[C@]2(O)O[C@](NC(=O)[C@@H]3C=C4c5cccc6[nH]cc(c56)C[C@H]4N(C)C3)(C(C)C)C(=O)N12,.,118,.,.,149,+,93,114,
Cc1ccc2c(c1)=NC(=O)/C(=C/c1c(O)[nH]c(=O)[nH]c1=O)C=2,-,-,.,-,-,-,.,.,
SMILES,Mcl1-Bid inh,GLD-1 TGE inh,Bim-Mcl-1,Mcl1-Noxa inh,BCLXL inh,MCL1 BIM primary,BCLXL inh confirm,MCL1 inh confirm,others
Oc1c(Br)c(Br)c(Br)c(Br)c1Br,.,-,.,.,-,73,-,55,
CN1CCN(c2cccc3c2C(=O)c2ccccc2C3=O)CC1,-,.,-,-,.,.,.,.,
O=C1NC(=S)N(c2ccc(F)cc2)C(=O)/C1=C/c1ccco1,.,-,.,.,79,68,73,62,
COc1ccc(OC)c(N2C(=O)NC(=O)/C(=C/c3ccc([N+](=O)[O-])s3)C2=O)c1,-,-,-,69,-,46,76,108,
CCC(=NCc1ccco1)c1c(O)n(-c2ccccc2C)c(=O)[nH]c1=O,-,-,.,-,-,-,.,.,
Cn1cc(/C=C2\C(=O)NC(=O)N(c3ccccc3)C2=O)c2ccccc21,.,-,.,.,151,182,60,64,
CN1CCN(c2ccc([N+](=O)[O-])c3no[n+]([O-])c23)CC1,-,141,.,-,197,+,149,180,
C#C[C@]1(O)CC[C@H]2[C@@H]3CCC4=Cc5nc6nc7ccccc7n6cc5C[C@]4(C)[C@H]3CC[C@@]21C,.,-,.,.,51,60,-,-,
Clc1cc(Cl)cc(NC2=NCCS2)c1,-,-,.,-,-,-,.,.,
COc1ccc2c(c1O)-c1c(OC)c(OC)cc3c1[C@H](C2)N(C)CC3,.,-,.,.,-,-,.,.,
COC(=O)C1=C(c2cccc(C#N)c2)C[C@@H]2CC[C@H]1N2C(=O)NCCOc1ccc(OC)cc1,.,-,.,.,-,-,.,.,
O=C1C=C2C=C[C@@H]3CC2(O1)[C@H]1CCCCN31,.,-,.,.,-,125,-,-,
C=C[C@@H]1C2=CCOC(=O)C2=CO[C@H]1O[C@@H]1O[C@H](CO)[C@@H](O)[C@H](O)[C@H]1O,.,-,.,.,-,-,.,.,
C[C@]12CC[C@@H](O)CC1=CC(=O)C1C2CC[C@]2(C)C(=O)CCC12 (stereo partly drawn),.,-,.,.,.,.,.,.,
C=CCN1C[C@@H](C)N(C(c2ccc(C(=O)N(CC)CC)cc2)c2cccc(OC)c2)C[C@@H]1C (stereo partly drawn),.,-,.,.,-,-,.,.,
Nc1c(C(=O)NCC2CCCO2)c2nc3ccccc3nc2n1Cc1ccco1 (stereo not drawn),-,35,.,55,57,58,-,-,
COc1cccc2c1O[C@H]1C(=O)CC[C@H]3CN(C)CCC231 (stereo partly drawn),.,-,.,.,-,-,.,.,
CC(C)(C)N1C(=O)NC(=O)/C(=C\c2ccc3c(c2)CCN3CCCCl)C1=O,-,-,.,-,-,-,.,.,
COC(=O)C1=C(c2ccc(F)cc2F)C[C@@H]2CC[C@H]1N2C(=O)NC(C)C,.,-,.,.,-,-,.,.,
N#CC(C#N)=Cc1ccc(C=C(C#N)C#N)cc1,-,.,.,-,.,.,.,.,

# Compound activity: PubChem BioAssay, several laboratories
